Records with an inconclusive call do not appear. Calls of active or inactive are those of the source. Calls come from the whole dose curve; as a rule, active = well fitted curve in the direction sought with a large enough effect in the repeat runs; inconclusive = weak or mixed curves; inactive = no such curve, though single readings can be large; an effect the other way counts as inactive or inconclusive.
Tests used:
[1] = qHTS RealTime-Glo MT Cell Viability Assay in HEK293 cells - 16 hour (AID 1224872); note: top concentration of the series differs between compounds; nearly all actives have a fitted effect of over 50% in size
Method in brief: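 HEK293 cells seeded with NanoLuc/prosubstrate reagent, rested 5 h at 37 C, then dosed and kept at 37 C up to 40 h. Nonlytic real-time luminescence from viable cells read at 0, 8, 16, 24, 32 and 40 h.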

[2] = qHTS RealTime-Glo MT Cell Viability Assay in HepG2 cells - 8 hour (AID 1224873); note: nearly all actives have a fitted effect of over 55% in size
Method in brief: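 Real-time viability: cells seeded at 600 per well together with NanoLuc and cell-permeant prosubstrate, compounds added after 5 h incubation. Luminescence tracked at 0, 8, 16, 24, 32 and 40 h of exposure.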

[3] = A CellTox Green Cytotoxicity Assay to monitor cytotoxicity in HepG2 cells - 16 hour (AID 1224876); note: nearly all actives have a fitted effect of over 45% in size
Method in brief: (§1)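 Real-time cytotoxicity: fluorescence of a cell-impermeant cyanine dye binding DNA of dead HepG2 cells, measured repeatedly (0–40 h) during compound exposure at 37 C. Cells seeded 600/well with reagent, dosed after 5 h.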

[4] = qHTS RealTime-Glo MT Cell Viability Assay in HepG2 cells - 32 hour (AID 1224877); note: nearly all actives have a fitted effect of over 55% in size
Method in brief: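 HepG2 cells (600/well) were dispensed with RealTime-Glo reagents, incubated 5 h at 37 °C, then treated with compounds in DMSO for up to 40 h. Nonlytic NanoLuc luminescence reflecting viable cells was read at each stated time point.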

[5] = A CellTox Green Cytotoxicity Assay to monitor cytotoxicity in HepG2 cells - 24 hour (AID 1224878); note: nearly all actives have a fitted effect of over 45% in size
Method in brief: as §1

[6] = A CellTox Green Cytotoxicity Assay to monitor cytotoxicity in HepG2 cells - 40 hour (AID 1224879); note: nearly all actives have a fitted effect of over 40% in size
Method in brief: as §1

[7] = A CellTox Green Cytotoxicity Assay to monitor cytotoxicity in HEK293 cells - 32 hour (AID 1224881); note: nearly all actives have a fitted effect of over 40% in size
Method in brief: (§2)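 Fluorescence from a DNA-binding dye excluded by viable cells was measured repeatedly in the same HEK293 wells (600 cells/well) during continuous compound exposure at 37 C. Each assay gives one read point: 0, 8, 16, 24, 32 or 40 h.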

[8] = qHTS RealTime-Glo MT Cell Viability Assay in HEK293 cells - 40 hour (AID 1224874); conditions: RealTime-Glo luminescence; max response: active compounds read low; note: nearly all actives have a fitted effect of over 50% in size
Method in brief: (§3)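 Luminescence, which tracks viable cell number through reduction of the prosubstrate to a NanoLuc substrate, was read over continuous 37 C culture. Cells (600/well) were premixed with reagent and rested 5 h before 23 nL of compound in DMSO was pinned.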

[9] = A CellTox Green Cytotoxicity Assay to monitor cytotoxicity in HEK293 cells - 24 hour (AID 1224875); note: series mostly up to about 77 µM; nearly all actives have a fitted effect of over 45% in size
Method in brief: as §2

[10] = qHTS RealTime-Glo MT Cell Viability Assay in HEK293 cells - 0 hour (AID 1224880); note: top concentration of the series differs between compounds; nearly all actives have a fitted effect of over 45% in size
Method in brief: as §3
% is set by controls: 0 for no effect and ±100 for the full control effect.

O=C1CCCCC1C1CCCCC1 (centres undefined)
inactive: Potency [1] | outcome [2] | Potency [3] | Potency [4] | Potency [5] | Potency [6] | Potency [7]

CCCCNc1ccc(C(=O)OCCN(CC)CC)cc1
inactive: outcome [2] | max response [8] -22.9% | Potency [9] | Potency [3] | Potency [4] | Potency [5] | Potency [6] | outcome [10] | Potency [7]

Cc1ccccc1C(=O)Nc1ccc(C(=O)N2CCCC(O)c3cc(Cl)ccc32)c(C)c1 (centres undefined)
inactive: outcome [2] | Potency [9] | Potency [3] | Potency [4] | Potency [5] | Potency [6] | outcome [10] | Potency [7]

— PubChem BioAssay (Tox21)
